Experimental data published in PubChem BioAssay (NCATS).
Several values for one entry are separate records, joined by “and”; a condition that tells them apart may be missing. Equal values may be shown once. Inconclusive results are not listed. Activity calls are given as the source filed them. Unless noted, calls come from the whole dose curve; as a rule, active = well fitted curve in the direction sought with a large enough effect; inconclusive = small, poorly fitted or top-dose-only effect, or another doubt; inactive = no such curve, though single readings can be large; an effect the other way counts as inactive or inconclusive.

Experiments:
[1] = target: Cellular tumor antigen p53 (Homo sapiens) (UniProt P04637); test: Primary qHTS for small molecule compounds that upregulate eGFP-tagged delta133p53alpha (in N-terminal) cells. (AID 2060322); settings: NCI-H358 eGFP-delta133p53alpha fluorescence, 24 h; activation: active compounds read high;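 note: cells pre-induced with doxycycline then dosed without doxycycline; series mostly up to about 56 µM; 0% = DMSO vehicle and 100% = reference activator; nearly all actives have a fitted effect of over 75% in size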
Method in brief: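 NCI-H358 cells pre-induced 24 h with 10 ng/ml doxycycline for eGFP-delta133p53alpha, plated dox-free and exposed 24 h at 37C to titrated compounds. Fixed, Hoechst-stained; gated GFP peak intensity by laser scanning cytometry, normalized to DMSO (0%) and 57.5 uM 5-azacytidine (100%).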

[2] = target: Cellular tumor antigen p53 (Homo sapiens) (UniProt P04637); test: Primary qHTS for small molecule compounds that upregulate eGFP-tagged delta133p53alpha (in C-terminal) cells. (AID 2060324);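 note: 0% = DMSO wells and 100% = 57.5 µM 5-azacytidine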
Method in brief: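 Doxycycline (100 ng/ml, 24 h) first induced the eGFP fusion in NCI-H358 C-terminal-tag cells. Washed-out cells then received titrated compounds for 24 h at 37 °C before paraformaldehyde fixation, Hoechst staining and cytometric GFP quantification.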

[3] = target: Aldehyde dehydrogenase, mitochondrial (Homo sapiens) (UniProt P05091); test: qHTS for Inhibitors of the Aldehyde Dehydrogenase Family (ALDH2) Validation screens (AID 2061302; active = well fitted inhibition curve with a large enough effect; title and protocol of this record describe different tests;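 note: plate controls were DMSO vehicle for no effect and maximal DPI positive control response for full effect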)
[4] = target: Aldehyde dehydrogenase, mitochondrial (Homo sapiens) (UniProt P05091); test: qHTS for Inhibitors of the Aldehyde Dehydrogenase Family (ALDH2) Primary screen (AID 2061308);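 note: plate controls were vehicle for no effect and reference inhibitor for full effect; nearly all actives have a fitted effect of over 55% in size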
[5] = target: Retinaldehyde dehydrogenase 3 (Homo sapiens) (UniProt P47895); test: qHTS for Inhibitors of the Aldehyde Dehydrogenase Family (ALDH1A3) Validation screen (AID 2061312); note: % is set by controls: 0 for no effect and ±100 for the full control effect; nearly all actives have a fitted effect of over 45% in size
[6] = target: Retinaldehyde dehydrogenase 3 (Homo sapiens) (UniProt P47895); test: qHTS for Inhibitors of the Aldehyde Dehydrogenase Family (ALDH1A3) Primary screen (AID 2061315);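 note: plate controls were DMSO vehicle for no effect and reference inhibitor for full effect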
[7] = BET inhibitor-based combinations targeting novel dependencies in MECOM-rearranged (r) AML: SET-2 cell line (AID 2202231); settings: SET-2 AML cells viability, CellTiter-Glo luminescence, 48 h; viability: active compounds read low, concentration not given here; note: nearly all actives have a fitted effect of over 35% in size; note: potency is the fitted concentration of half-maximal effect;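 for viability: plate controls were DMSO treated cells for no effect and wells without cells for full effect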
Method in brief: (§1)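 Luminescent ATP readout (CellTiter-Glo) after 48 hr drug exposure gives viability. Curves span 11 concentrations and are normalized to DMSO and empty wells. Activity is reported as area under the curve and its Z-transform within each cell line.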

[8] = BET inhibitor-based combinations targeting novel dependencies in MECOM-rearranged (r) AML: MV-4-11 cell line (AID 2202233); note: nearly all actives have a fitted effect of over 45% in size; note: potency is the fitted concentration of half-maximal effect
Method in brief: (§2)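 Luminescent ATP readout (CellTiter-Glo, 15 min at room temperature) after 48 hr drug exposure gave viability. Dose-response curves, normalized to DMSO and empty-well controls, were summarized as area under the curve and its mean-centred Z-score.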

[9] = BET inhibitor-based combinations targeting novel dependencies in MECOM-rearranged (r) AML: UCSD-AML1 cell line (AID 2202235); note: nearly all actives have a fitted effect of over 40% in size; note: potency is the fitted concentration of half-maximal effect
Method in brief: as §2

[10] = BET inhibitor-based combinations targeting novel dependencies in MECOM-rearranged (r) AML: AML-191 cell line (AID 2202236; note: nearly all actives have a fitted effect of over 35% in size; note: potency is the fitted concentration of half-maximal effect)
Method in brief: as §1

[11] = BET inhibitor-based combinations targeting novel dependencies in MECOM-rearranged (r) AML: AML-194 cell line (AID 2202237; note: nearly all actives have a fitted effect of over 40% in size; note: potency is the fitted concentration of half-maximal effect)
Method in brief: as §1

[12] = BET inhibitor-based combinations targeting novel dependencies in MECOM-rearranged (r) AML: OCI-AML3 cell line (AID 2202232); settings: Potency: OCI-AML3 viability; note: potency is the fitted concentration of half-maximal effect; nearly all actives have a fitted effect of over 35% in size
Method in brief: as §1

[13] = BET inhibitor-based combinations targeting novel dependencies in MECOM-rearranged (r) AML: HNT-34 cell line (AID 2202234); note: nearly all actives have a fitted effect of over 35% in size; note: potency is the fitted concentration of half-maximal effect
Method in brief: as §2

Cellular tumor antigen p53 (Homo sapiens), sequence (P04637 whole entry, looked up, the tested form may be a part): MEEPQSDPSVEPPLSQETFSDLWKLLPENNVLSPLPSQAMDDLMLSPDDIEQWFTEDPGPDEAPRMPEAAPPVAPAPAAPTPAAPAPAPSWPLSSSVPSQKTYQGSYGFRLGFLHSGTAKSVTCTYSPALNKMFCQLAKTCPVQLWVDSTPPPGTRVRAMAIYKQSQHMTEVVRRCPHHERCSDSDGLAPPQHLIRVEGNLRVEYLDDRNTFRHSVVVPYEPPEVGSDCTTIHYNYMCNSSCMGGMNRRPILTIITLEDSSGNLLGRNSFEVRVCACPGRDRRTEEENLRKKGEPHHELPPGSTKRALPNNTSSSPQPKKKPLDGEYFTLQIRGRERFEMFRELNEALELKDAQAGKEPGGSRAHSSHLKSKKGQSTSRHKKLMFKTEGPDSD

CCN(CC)CCNC(=O)c1cc(Cl)c(N)cc1OC
inactive: activation [1] -1.69% and -0.477% and 10.5% | Potency [2] | Potency [3] | Potency [4] | Potency [5] | Potency [6]

Clc1ccc2c(c1)N=C(N1CCNCC1)c1ccccc1N2
inactive: activation [1] 11.7% and 30.8% | Potency [2] | Potency [3] | Potency [4] | Potency [5] | Potency [6]

Clc1ccc(Cn2c(CN3CCCC3)nc3ccccc32)cc1
inactive: activation [1] -13.4% and 2.33% and -45.4% | Potency [2] | Potency [3] | Potency [4] | Potency [5] | Potency [6]
active: Potency [7] 20.9 µM | Potency [8] 20.9 µM | Potency [9] 20.9 µM | Potency [10] 18.6 µM | Potency [11] 20.9 µM

O=C(Nc1ccc2[nH]ncc2c1)C1CCC1
inactive: activation [1] -2.43% and 6.33% | Potency [2] | Potency [3] | Potency [4] | Potency [5] | Potency [6]

CC[C@]1(O)CC2CN(CCc3c([nH]c4ccccc34)[C@@](C(=O)OC)(c3cc4c(cc3OC)N(C)[C@H]3[C@@](O)(C(=O)OC)[C@H](OC(C)=O)[C@]5(CC)C=CCN6CC[C@]43[C@@H]65)C2)C1 (stereo partly drawn)
active: Potency [7] 0.742 µM | Potency [12] 0.296 µM | Potency [8] 0.263 µM | Potency [13] 0.209 µM | Potency [9] 0.263 µM | Potency [11] 0.296 µM
inactive: activation [1] 4.91% | Potency [2] | Potency [3] | Potency [4] | Potency [5] | Potency [6]

O=c1c2ccccc2nc2n1CCc1c-2[nH]c2ccccc12
inactive: activation [1] -0.328% and 11% and -19% | Potency [2] | Potency [3] | Potency [4] | Potency [5] | Potency [6]

COc1ccccc1N1CCN(CCN(C(=O)C2CCCCC2)c2ccccn2)CC1
inactive: activation [1] -36.9% and -0.333% and -10.7% | Potency [2] | Potency [3] | Potency [4] | Potency [5] | Potency [6] | Potency [9] | Potency [10] | Potency [11]

CC(=O)CCCCn1c(=O)c2c(ncn2C)n(C)c1=O
inactive: activation [1] -15.1% and -0.333% and -11.4% | Potency [2] | Potency [3] | Potency [4] | Potency [5] | Potency [6]

N[C@@H](Cn1ccc(=O)c(O)c1)C(=O)O
inactive: activation [1] -3.82% and -8.28% | Potency [2] | Potency [3] | activity change, negative = inhibition [4] 3.38% [at 5.59 µM] | Potency [5] | activity change, negative = inhibition [6] 6.23% [at 5.59 µM]

O=C(O)CCc1ccc(NCc2cccc(Oc3ccccc3)c2)cc1
inactive: activation [1] -48.8% and -14.3% and -8.5% | Potency [2] | Potency [3] | Potency [4] | Potency [5] | Potency [6] | viability [7] 117% | Potency [8] | Potency [13] | Potency [10] | Potency [11]

Fc1ccc2[nH]c(CN3CCN(c4ccccn4)CC3)cc2c1
inactive: activation [1] -0.955% | Potency [2] | Potency [3] | Potency [4] | Potency [5] | Potency [6]

CNCCCC1c2ccccc2C=Cc2ccccc21
inactive: activation [1] -1.67% and -3.36% | Potency [2] | Potency [3] | Potency [5]

Cc1ccccc1C(OCCN(C)C)c1ccccc1 (stereo not drawn)
inactive: activation [1] 0.562% and -27.9% | Potency [2] | Potency [3] | Potency [5]

O=[N+]([O-])c1ccc(CNc2nc(NCc3cccc(C(F)(F)F)c3)nc3nc[nH]c23)cc1
inactive: activation [1] -48.1% and 15.7% | Potency [2] | Potency [3] | Potency [4] | Potency [5] | Potency [6]

CCNc1nc2c(ncn2[C@H]2C[C@H](O)[C@@H](CO)O2)c(=O)[nH]1
inactive: activation [1] 9.4% and 5.67% | Potency [2] | Potency [3] | Potency [4] | Potency [5] | Potency [6]

CC(C(O)c1ccc(O)cc1)N1CCC(Cc2ccccc2)CC1 (stereo not drawn)
inactive: activation [1] -5.02% and -1% and -19.5% | Potency [2] | Potency [3] | Potency [4] | Potency [5] | Potency [6]

O=C(Nc1ccc2c(c1)CCN(Cc1ncn[nH]1)C2)c1ccccc1-c1ccc(C(F)(F)F)cc1
inactive: activation [1] -9.63% and 4.33% | Potency [2] | Potency [3] | Potency [4] | Potency [5] | Potency [6] | viability [7] 96.3% | Potency [13] | Potency [9] | Potency [10] | Potency [11]
active: Potency [8] 14.8 µM
